Reference: PubChem BioAssay (NCATS)
Results filed as inconclusive are left out. Entries that show only a call come without a potency. Calls of active or inactive are those of the source. Calls come from the whole dose curve; as a rule, active = well fitted cell-killing curve with a large enough effect; inconclusive = small, poorly fitted or top-dose-only effect, or effect the other way; inactive = no such curve, though single readings can be large or run the other way.

Test: Quantitative High-Throughput drug screen in 47 multiple myeloma cell lines against the NCATS MIPE library collection: LP1_DSMZ cell viability assay (AID 1918982); note: nearly all actives have a fitted effect of over 35% in size
Settings: LP1 myeloma viability, CellTiter-Glo ATP luminescence, 48 h; series mostly up to 45.8 µM
How it was run: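 Viability after 48 h drug exposure was measured as ATP-dependent luminescence. Cells, 500 per well, sat at 37 °C under 5% CO2; DMSO wells set 100%, media-only wells 0%.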
Potency is the fitted concentration of half-maximal effect.

| SMILES | Potency |
| --- | --- |
| COc1ccc2c(c1)c(CC(=O)O)c(C)n2C(=O)c1ccc(Cl)cc1 | inactive |
| COc1cc2nc(N3CCN(C(=O)C4COc5ccccc5O4)CC3)nc(N)c2cc1OC (centres undefined) | 11.8 µM (active) |
| O=C1N(c2ccccc2)c2ccccc2C1(Cc1ccncc1)Cc1ccncc1 | inactive |
| Cc1cc(C(C)(C)C)c(O)c(C)c1CC1=NCCN1 | inactive |
